# Experiments:
# Assay in all cases: PBM binding z-score (relative to random genomic background probes); higher = stronger binding; sequences stand for … in GC…GCGATTGACAGCGTAGAATGAAGG
# [1] = test system: PPARg:RXRa DBDmut IVT, anti-RXR (DBD mutation: RXRa K156A/R161A, NR concentration 270 nM, RXRa partner concentration 90 nM)
# In short: (§1)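 Custom Agilent 4×180K protein-binding microarrays carried double-stranded probes, each with a 34-nt variable region. These regions held direct-repeat seeds, single-nucleotide variants, half-site ablations and random human genomic background sequences. Ligand-free nuclear receptor dimers were incubated on the arrays for 1 h, antibodies against each partner (one per run) detected binding, and scanned fluorescence was regression-normalized. Binding z-scores take the random background probes as reference.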
# [2] = test system: PPARg:RXRa IVT, anti-PPARg (NR concentration 270 nM, RXRa partner concentration 90 nM)
# In short: as §1
# [3] = test system: PPARg DBDmut:RXRa IVT, anti-PPARg (DBD mutation: PPARg1 K132A/R137A, NR concentration 270 nM, RXRa partner concentration 90 nM)
# In short: as §1
# [4] = test system: PPARg DBDmut IVT, anti-PPARg (DBD mutation: PPARg1 K132A/R137A, NR concentration 270 nM)
# In short: as §1
# [5] = test system: PPARg homodimer (NR concentration 180 nM)
# In short: as §1
# [6] = test system: PXR:RXRa (NR concentration 270 nM, RXRa partner concentration 90 nM)
# In short: as §1
# [7] = test system: PXR homodimer (NR concentration 270 nM)
# In short: as §1
# [8] = test system: RARa:RXR (NR concentration 270 nM, RXRa partner concentration 90 nM)
# In short: as §1
# [9] = test system: RARa homodimer (NR concentration 270 nM)
# In short: as §1
# [10] = test system: RARb:RXRa (NR concentration 270 nM, RXRa partner concentration 90 nM)
# In short: as §1
# [11] = test system: RARb homodimer (NR concentration 270 nM)
# In short: as §1
# [12] = test system: RARg:RXRa (NR concentration 270 nM, RXRa partner concentration 90 nM)
# In short: as §1
# [13] = test system: RARg homodimer (NR concentration 270 nM)
# In short: as §1
# [14] = test system: RXRa DBDmut IVT, anti-RXR (DBD mutation: RXRa K156A/R161A, NR concentration 90 nM)
# In short: as §1
# [15] = test system: RXRa homodimer (NR concentration 180 nM)
# In short: as §1
# [16] = test system: THRa:RXRa (NR concentration 90 nM, RXRa partner concentration 90 nM)
# In short: as §1
# [17] = test system: THRa homodimer (NR concentration 90 nM)
# In short: as §1
# [18] = test system: VDR homodimer (NR concentration 270 nM)
# In short: as §1
Sequence,PBM binding z-score [1],PBM binding z-score [2],PBM binding z-score [3],PBM binding z-score [4],PBM binding z-score [5],PBM binding z-score [6],PBM binding z-score [7],PBM binding z-score [8],PBM binding z-score [9],PBM binding z-score [10],PBM binding z-score [11],PBM binding z-score [12],PBM binding z-score [13],PBM binding z-score [14],PBM binding z-score [15],PBM binding z-score [16],PBM binding z-score [17],PBM binding z-score [18]
CTACCAAGGTGAACAAGGTCGTTCATTACTATTC,4.04,2.99,0.407,0.669,1.03,3.55,3.05,2.7,0.251,2.38,2.93,2.18,1.75,2.32,2.27,3.56,2.2,3.38
TCTTGTAGATCAACAGGAGGTTAACAAAGATCGA,1.52,1.09,0.689,0.664,0.353,1.08,0.0367,1.36,-0.353,0.717,0.875,1.22,0.542,0.267,1.3,1.22,0.0101,-0.33
CGTTACGGGTCACTGACAGGTTATAGCATTTGGA,3.65,3.74,0.269,0.284,2.14,3.75,-0.254,4.61,0.338,3.93,3.43,5.78,4.8,1.74,5.12,3,0.0977,0.672
ACAGACAGGTGGTGAAGGTAACTCAGGCTATCAT,-0.597,0.0629,-0.371,-0.55,0.0722,-0.271,0.0248,-0.15,0.517,-0.142,0.218,0.00728,-0.0161,-0.443,0.0945,0.769,0.206,-0.381
CTACCGAGGTGAACAAGGTCGTTGATTACTATTC,2.91,3.47,0.523,0.329,0.965,3.25,1.95,2.62,-0.15,2.19,2.25,2.19,1.74,1.74,2.4,3.6,2.43,3.13
CAGCCTAGGTCAGGGGCAGTATAGGAGGAACGTT,1.2,1.71,-0.201,-0.982,1.41,0.677,-0.048,1.33,0.0151,3.5,2.99,3.27,4.18,-0.191,1.91,2.37,0.948,0.103
TCTTGTAGATCAAGCATGTTAAGAAAGCCTGAGT,1.83,0.509,0.824,-0.00587,-0.0678,0.378,0.162,0.466,0.241,-0.0485,-0.365,-0.147,-0.0954,0.943,0.122,-0.0977,-0.856,0.128
CAGCCTAGGTCAGGGCCGGTATAGGAGGAACGTT,0.942,1.52,-0.778,-1.19,0.324,0.229,-0.999,0.69,-0.753,3.33,2.41,3.04,3.86,-0.785,1.56,1.88,0.2,-0.454
CGTCCAAGGTCAGAGAGGTCAGGGAATGCCGAGT,2.19,3.4,0.15,0.231,4.31,5.87,10.6,5.44,1.09,5.55,5.34,6.59,7.38,3.45,6.19,4.47,3.11,4.88
CAAACTAGGTCACACAGGTCAAAGTCCGTGCGTA,8.75,9.19,1.71,1.11,2.43,4.78,4.14,4.85,0.759,4.59,5.02,6.04,5.85,2.27,5.62,4.13,2.13,4.16
TCTTGTAGATCAAAGGTTAGGAAAGCCGAAGCCT,2.13,3.42,0.503,0.103,1.92,1.04,-0.482,2.02,0.262,1.4,0.876,0.902,0.458,0.579,2.08,0.654,-0.709,-0.493
ACTAGTTGGTCAGCGGAGGTCACACACAATTCGG,1.63,2.75,1.36,0.469,3.06,4.99,1.8,4.46,1.6,3.59,4.09,3.96,4.21,0.9,3.77,4.32,2.89,3.02
CGCACGAGGGCATGAGTTGATAGCAAATGCCGAT,1.88,1.02,-0.109,-0.507,0.288,0.438,-0.109,0.296,-0.714,2.09,1.2,1.1,1.72,2.41,0.956,1.3,0.0381,1.63
CAAACTAGGTCAAGGACAGTGAATCTCCGCACGC,8.06,8.33,5.83,2.41,2.39,1.42,0.22,2.41,1.49,4.06,3.29,3.69,4.39,1.7,2.79,3.27,2.33,0.901
TCTCGGAGGACACGAAAGGTCATAGCTCGACATC,2.17,2.14,1.29,0.408,3.48,5.31,1.81,5.39,1.62,4.26,4.89,5.58,5.34,1.71,5.3,4.24,2.12,2.67
ACTATTAGTTGACCTAGGGCAACCGATACGACGC,1.31,2.56,0.917,1.25,1.64,2.05,0.901,2.79,0.637,2.18,3.05,2.88,2.36,0.89,2.55,2.96,1.6,0.946
AACACAGGGTCATCGTAGGCCAGAGTACGCACAG,2.2,3.46,1.2,0.514,2.34,4.91,0.707,4.91,0.823,4.3,3.59,5.74,5.13,3.79,6.58,4.5,1.69,3.84
CCGACTGGGGCATAAGGTTACCGTAAGCCAGCCC,3.14,3.4,-0.802,-1.39,0.271,0.55,-0.911,1.66,-0.61,1.98,1.83,2.05,1.06,-0.367,1.34,2.26,1.13,-0.402
ATATGTAGGTCACATCCGGGTCATTCAGGCTATG,8.71,8.92,2.83,2.12,3.45,5.25,2.96,5.31,0.84,4.34,4.84,6.67,5.7,2.15,5.28,4.65,2.94,3.78
AGAATGAGTTTATACGTAGATCAGGGAAGAAAGT,-0.616,0.0744,0.757,0.612,-0.608,0.81,1.21,-0.34,0.222,0.0922,-0.157,0.14,0.357,3.89,-0.175,-0.0164,-0.368,3.35
GGAGCGAGGGCATTCGAGTTGATAGCATGGCGAT,0.18,0.079,-0.936,-1.62,-0.569,3.55,0.905,1.1,-0.544,1.75,0.497,0.849,1.26,2.53,0.554,3.15,-0.906,3.06
TCGAGTAGGTTAGGGGAATTCAGAATGGCGTCGA,2.13,1.78,0.128,-0.466,0.866,-0.0984,0.0558,-0.0883,0.338,0.249,0.239,-0.23,-0.153,0.0691,-0.0464,0.0502,-0.191,-0.0168
GCAGACAGGTGAAACGCAGGTAATTCAGGGTGGC,0.893,0.576,-0.406,-0.569,0.0586,-0.158,-0.351,0.462,-0.448,0.697,0.413,0.684,0.304,-0.376,0.614,1.38,-0.381,-0.586
ATCGAAAGGTCGACGAGGTAAGTATACACCGTTT,0.556,1.6,0.911,0.688,1.42,2.3,0.185,3.12,0.419,3.66,2.39,3.89,3.66,1.2,4.03,3.14,0.239,0.679
ACTAGCAGGCCAAGTTTGGGTCACGCAAACAAAG,1.23,1.63,-0.285,-0.284,0.631,1.61,-0.0621,2.51,-0.0801,2.33,2.72,3.25,2.19,-0.213,1.71,3.3,1.78,0.403
TCATAAAGGTAAAAGGTGAAAGTCGGTGTGGTAA,3.49,3.5,0.634,0.86,2.26,2.56,0.65,4,1.25,2.54,2.25,2.87,1.28,1.94,4.16,2.34,0.408,0.435
CGTTAAAGTTCAAGGTAACGTAACAGAAAGCAGC,0.894,2.08,0.767,0.8,1.94,3.79,2.16,2.94,2.05,4.96,3.54,4.91,5.74,4.35,3.98,2.78,1.23,3.34
AGAACGAGGGCAATGCGTTGATAGCACGGGTGGC,2.94,2.57,1.12,0.0782,-0.251,0.219,0.111,0.271,-0.114,2.21,0.934,1.05,1.65,1.2,0.834,0.775,-0.0819,1.17
GTACCGAGGTGAATAGGTCGTTGATGAGTAGGCG,1.68,2.73,-0.652,-0.0941,1.09,0.905,-0.18,2.02,-0.153,2.03,1.73,2.95,1.64,-0.0161,2.11,2.15,0.482,0.202

# — the supplement of paper PMC6555819
